Assay results taken from PubChem BioAssay (EPA / NIEHS).
Where “and” joins values, the source holds several entries; their conditions need not be identical. Identical values can stand only once. Results filed as inconclusive are left out. Calls of active or inactive are those of the source. The calls were made as follows, unless noted: active = hit-call score of the fitted dose curve at least 0.9, where 1 is the maximum; inactive = score below 0.9.

Tests used:
[1] = read-out: E-selectin (Homo sapiens) (UniProt P16581); assay: BSK_SAg_Eselectin: BioMAP Diversity Plus: SAg Assay for Eselectin Biomarker Activity (AID 2283091); conditions: primary human HUVEC with PBMC; actives raise or lower the signal
Method in brief: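 HUVEC co-cultured with PBMC, compound dosed then read at 24 h; E-selectin measured by ELISA. Activity fitted bidirectionally against DMSO as negative control and baseline.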

[2] = read-out: Monokine induced gamma interferon (MIG), CXCL9 (gene 4283); assay: BSK_SAg_MIG: BioMAP Diversity Plus: SAg Assay for Monokine induced gamma interferon (MIG) Biomarker Activity (AID 2283092); conditions: primary human HUVEC with PBMC; actives raise or lower the signal
Method in brief: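 Measures CXCL9 protein by ELISA in a human vascular primary-cell co-culture (umbilical vein endothelium with PBMC) 24 h after chemical addition. Activity is scored up or down from the DMSO control.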

[3] = BSK_SAg_PBMCCytotoxicity: PBMC Cytotoxicity Assessment in the BioMAP Diversity Plus: SAg Assay (AID 2283093); conditions: primary human HUVEC with PBMC;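 also: PBMC viability measured as Alamar Blue reduction fluorescence at 546/580 nm; fitted both ways against DMSO so a hit may be loss or gain of signal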;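 as to AC50: PBMC superantigen activated with SEB plus TSST-1 one hour after compound addition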
Method in brief: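 Alamar Blue reduction (6 h, ex/em 546/580 nm) read after 90 h culture of PBMC pre-dosed 1 h then stimulated with SEB plus TSST-1, 20 ng/mL each. Gain or loss of signal fitted relative to DMSO.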

[4] = read-out: Interleukin-8 (IL8), CXCL8 (gene 3576); assay: BSK_SAg_IL8: BioMAP Diversity Plus: SAg Assay for Interleukin-8 (IL8) Biomarker Activity (AID 2283094); conditions: primary human HUVEC with PBMC; actives raise or lower the signal
Method in brief: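 HUVEC/PBMC co-culture, 24 h post-dose; IL-8 by ELISA. Gain or loss of signal fitted bidirectionally vs DMSO baseline.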

[5] = BSK_SAg_Proliferation: Cell Proliferation Assessment in the BioMAP Diversity Plus: SAg Assay (AID 2283095); conditions: primary human HUVEC with PBMC;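 also: relative cell number as total protein by SRB absorbance in sub-confluent culture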
Method in brief: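 HUVEC/PBMC co-culture, 96-well. TCA-fixed (10%), 0.1% SRB stain, A560 at 96 h. Protein content used as viability readout; bidirectional fitting vs DMSO control.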

[6] = BSK_SAg_SRB: Viability Assessment in the BioMAP Diversity Plus: SAg Assay (AID 2283096); conditions: primary human HUVEC with PBMC;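 also: cells read one day after compound addition; hits may be either gain or loss of signal compared with DMSO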
Method in brief: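 SRB absorbance at 560 nm served as the viability read-out. Cells (HUVEC plus peripheral blood mononuclear cells) were TCA-fixed and stained 24 h post-dosing; activity fitted in both directions against DMSO controls.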

[7] = molecular target: human CYP1A1, CYP1A1 (gene 1543) (UniProt P04798); assay: NVS_ADME_hCYP1A1: NovaScreen (NVS) CYP450-related Enzyme Activity (ADME) Assay for human CYP1A1 (AID 2283100; active = hit-call score of the fitted dose curve at least 0.9, where 1 is the maximum)
Chain of human CYP1A1, CYP1A1 (gene 1543) (P04798 whole entry, looked up): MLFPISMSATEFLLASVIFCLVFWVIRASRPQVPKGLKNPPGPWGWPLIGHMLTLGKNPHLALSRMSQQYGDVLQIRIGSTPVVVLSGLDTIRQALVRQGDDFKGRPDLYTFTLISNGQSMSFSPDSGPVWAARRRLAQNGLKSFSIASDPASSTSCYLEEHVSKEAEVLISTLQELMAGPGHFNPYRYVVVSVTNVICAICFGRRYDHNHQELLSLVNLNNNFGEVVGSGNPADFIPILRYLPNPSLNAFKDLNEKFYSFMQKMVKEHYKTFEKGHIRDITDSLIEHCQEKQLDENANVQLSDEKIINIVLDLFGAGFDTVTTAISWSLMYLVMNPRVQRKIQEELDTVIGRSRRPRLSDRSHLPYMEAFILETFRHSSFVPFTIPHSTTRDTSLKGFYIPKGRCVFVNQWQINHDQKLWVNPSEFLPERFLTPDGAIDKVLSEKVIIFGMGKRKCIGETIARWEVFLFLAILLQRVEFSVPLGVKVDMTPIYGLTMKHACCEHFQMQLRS
Method in brief: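 Cell-free fluorescence assay of recombinant human CYP1A1 activity with a specific substrate, read 1 h after dosing. Compounds were screened in duplicate at 10 uM, then hits tested in concentration-response up to 20 uM; acetonitrile served as baseline.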

[8] = molecular target: human CYP2B6, CYP2B6 (gene 1555) (UniProt P20813); assay: NVS_ADME_hCYP2B6: NovaScreen (NVS) CYP450-related Enzyme Activity (ADME) Assay for human CYP2B6 (AID 2283101; active = hit-call score of the fitted dose curve at least 0.9, where 1 is the maximum)
Chain of human CYP2B6, CYP2B6 (gene 1555) (P20813 whole entry, looked up): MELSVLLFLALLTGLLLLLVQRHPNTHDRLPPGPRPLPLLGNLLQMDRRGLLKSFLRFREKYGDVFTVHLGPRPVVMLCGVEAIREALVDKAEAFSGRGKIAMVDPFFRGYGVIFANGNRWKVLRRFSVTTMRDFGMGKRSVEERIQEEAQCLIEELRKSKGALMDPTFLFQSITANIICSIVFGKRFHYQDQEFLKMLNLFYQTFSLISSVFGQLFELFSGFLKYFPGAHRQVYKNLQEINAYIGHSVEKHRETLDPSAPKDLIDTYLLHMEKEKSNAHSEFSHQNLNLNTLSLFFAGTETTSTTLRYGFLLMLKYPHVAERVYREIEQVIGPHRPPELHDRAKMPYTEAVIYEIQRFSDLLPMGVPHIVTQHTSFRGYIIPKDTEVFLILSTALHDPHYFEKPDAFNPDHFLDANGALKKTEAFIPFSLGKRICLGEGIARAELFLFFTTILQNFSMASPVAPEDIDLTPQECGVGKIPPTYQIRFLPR
Method in brief: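 Recombinant protein, specific fluorescent substrate, read at 1 h post-dosing. Primary: single 10 uM, duplicate; follow-up: concentration series. Activity = signal loss vs acetonitrile baseline, with positive and negative controls on every plate.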

[9] = molecular target: human CYP19A1, CYP19A1 (gene 1588) (UniProt P11511); assay: NVS_ADME_hCYP19A1: NovaScreen (NVS) CYP450-related Enzyme Activity (ADME) Assay for human CYP19A1 (AID 2283098; active = hit-call score of the fitted dose curve at least 0.9, where 1 is the maximum;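 also: potency for inhibitors seen as loss of fluorescent enzyme signal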)
Chain of human CYP19A1, CYP19A1 (gene 1588) (P11511 whole entry, looked up): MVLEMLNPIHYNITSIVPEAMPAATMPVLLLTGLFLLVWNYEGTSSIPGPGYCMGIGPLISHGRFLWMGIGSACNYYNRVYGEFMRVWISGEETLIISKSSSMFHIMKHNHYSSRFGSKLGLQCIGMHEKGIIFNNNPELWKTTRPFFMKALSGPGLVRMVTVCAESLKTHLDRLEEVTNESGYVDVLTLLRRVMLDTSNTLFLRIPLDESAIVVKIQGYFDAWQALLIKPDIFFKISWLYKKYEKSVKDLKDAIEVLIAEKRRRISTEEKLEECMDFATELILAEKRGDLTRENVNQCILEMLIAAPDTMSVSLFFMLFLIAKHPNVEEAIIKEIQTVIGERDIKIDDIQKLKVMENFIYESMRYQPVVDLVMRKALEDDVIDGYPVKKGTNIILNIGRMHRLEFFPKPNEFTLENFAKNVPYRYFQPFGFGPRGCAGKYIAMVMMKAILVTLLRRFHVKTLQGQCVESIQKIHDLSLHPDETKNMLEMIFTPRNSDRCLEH
Method in brief: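 Primary testing was in duplicate at a single 10 uM concentration, with actives followed up in concentration-response series. Fluorescence read-out of recombinant enzyme activity at 0.5 h, cell-free. Acetonitrile was the negative-control baseline.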

[10] = molecular target: human CYP2A6, CYP2A6 (gene 1548) (UniProt P11509); assay: NVS_ADME_hCYP2A6: NovaScreen (NVS) CYP450-related Enzyme Activity (ADME) Assay for human CYP2A6 (AID 2283099; active = hit-call score of the fitted dose curve at least 0.9, where 1 is the maximum)
Chain of human CYP2A6, CYP2A6 (gene 1548) (P11509 whole entry, looked up): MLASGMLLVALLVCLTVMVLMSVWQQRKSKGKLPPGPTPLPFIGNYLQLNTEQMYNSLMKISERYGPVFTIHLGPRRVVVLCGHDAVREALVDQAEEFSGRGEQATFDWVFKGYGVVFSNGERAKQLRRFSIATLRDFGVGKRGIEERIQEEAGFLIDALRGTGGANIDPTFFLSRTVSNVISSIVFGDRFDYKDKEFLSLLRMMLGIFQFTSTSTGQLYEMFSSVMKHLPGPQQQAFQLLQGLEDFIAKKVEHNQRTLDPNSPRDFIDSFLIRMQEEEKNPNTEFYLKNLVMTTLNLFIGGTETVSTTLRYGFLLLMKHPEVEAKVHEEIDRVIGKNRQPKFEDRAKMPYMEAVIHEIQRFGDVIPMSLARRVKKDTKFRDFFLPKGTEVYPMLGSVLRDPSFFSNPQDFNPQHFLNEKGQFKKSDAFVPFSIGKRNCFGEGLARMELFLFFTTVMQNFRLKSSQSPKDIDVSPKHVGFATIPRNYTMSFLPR
Method: NVS_ADME_hCYP2A6 is a biochemical, single-readout assay that uses extracted gene-proteins from insect cells in a cell-free assay. Measurements were taken 0.5 hour after chemical dosing in a 96-well plate.NVS_ADME_hCYP2A6 is one of one assay component(s) measured or calculated from the NVS_ADME_hCYP2A6 assay. It is designed to make measurements of enzyme activity, a form of enzyme reporter, as detected with fluorescence intensity signals by Fluorescence technology.Data from the assay component NVS_ADME_hCYP2A6 was analyzed into 1 assay endpoint. This assay endpoint, NVS_ADME_hCYP2A6, was analyzed in the positive analysis fitting direction relative to Acetonitrile as the negative control and baseline of activity. Using a type of enzyme reporter, loss-of-signal activity can be used to understand changes in the enzymatic activity as they relate to the gene CYP2A6. Furthermore, this assay endpoint can be referred to as a primary readout, because this assay has produced multiple assay endpoints where this one serves a enzymatic activity function. To generalize the intended target to other relatable targets, this assay endpoint is annotated to the cyp intended target family, where the subfamily is xenobiotic metabolism.
Binding assays used specific radioligands (tritiated, iodinated) with non-radioactive competitive displacement ligands in agonist or antagonist protocols (as indicated) and various reference compounds and inhibitors to titrate specific binding to receptors and transporters. Most enzyme assays (CYPs, kinases, phosphatases, proteases, HDACs) used recombinant protein and specific substrates (fluorescence mostly, some colorimetric and radioactive) and inhibitors, followed by a biochemical separation of substrate and product. All assays for the biochemical HTS were initially run in duplicate at a single concentration (10 uM for CYP450 assays and 25 uM for all others). Assay-chemical combinations meeting a pre-defined threshold (e.g., 30% inhibition and other criteria defined below) were then run in singleton concentration-response format with maximum concentration of 20 uM for CYPs and 50 uM for all others. Each assay was run with positive and negative controls, and concurrent controls on every plate. The follow-up (secondary) screen tested active chemical-pairs in concentration series, as well as a few additional assays not tested in the primary screen, some selected negative inactives, and several cases re-run in the concentration series for confirmatory purposes.

Measured: AC50

Chain of E-selectin (Homo sapiens) (P16581 whole entry, looked up): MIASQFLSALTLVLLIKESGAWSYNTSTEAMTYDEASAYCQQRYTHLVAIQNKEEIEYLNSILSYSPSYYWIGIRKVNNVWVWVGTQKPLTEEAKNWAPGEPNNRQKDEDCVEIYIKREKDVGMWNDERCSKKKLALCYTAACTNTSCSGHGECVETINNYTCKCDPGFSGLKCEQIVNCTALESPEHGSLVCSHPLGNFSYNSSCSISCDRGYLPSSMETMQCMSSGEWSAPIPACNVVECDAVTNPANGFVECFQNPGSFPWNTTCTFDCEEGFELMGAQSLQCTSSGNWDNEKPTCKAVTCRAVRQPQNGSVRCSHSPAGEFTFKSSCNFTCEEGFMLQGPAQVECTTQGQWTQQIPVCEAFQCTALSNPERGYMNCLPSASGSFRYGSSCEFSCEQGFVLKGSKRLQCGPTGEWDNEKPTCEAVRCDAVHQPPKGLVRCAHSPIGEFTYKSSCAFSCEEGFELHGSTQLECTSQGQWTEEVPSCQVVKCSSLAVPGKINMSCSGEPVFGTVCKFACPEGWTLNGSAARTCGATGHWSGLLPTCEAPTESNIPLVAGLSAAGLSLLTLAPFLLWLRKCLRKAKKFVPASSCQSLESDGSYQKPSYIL

O=C(O)c1cc(Oc2ccc(C(F)(F)F)cc2Cl)ccc1[N+](=O)[O-]
inactive: [1] | [2] | [3] | [4] | [5] | [6]

CNC(=O)Oc1cccc2c1OC(C)(C)O2
active: [1] 15 µM | [5] 20 µM
inactive: [2] | [3] | [4] | [6]

CN1COCN(Cc2cnc(Cl)s2)C1=N[N+](=O)[O-]
inactive: [1] | [2] | [3] | [4] | [5] | [6]

CC1=NNC(=O)N(/N=C/c2cccnc2)C1
inactive: [1] | [2] | [3] | [4] | [5] | [6]

CSC1=N[C@@](C)(c2ccccc2)C(=O)N1Nc1ccccc1
inactive: [2] | [6]
active: [1] 8.29 µM | [3] 7.23 µM | [4] 8.81 µM | [5] 9.67 µM

O=[N+]([O-])c1cc(C(F)(F)F)c(Cl)c([N+](=O)[O-])c1Nc1ncc(C(F)(F)F)cc1Cl
active: [1] 1.51 µM and 2.65 µM | [2] 3.49 µM and 2.45 µM | [3] 814 nM and 2.03 µM | [4] 1.81 µM and 3.64 µM | [5] 318 nM and 526 nM | [6] 3.84 µM

Cc1cc(C2CC2)nc(Nc2ccccc2)n1
active: [1] 34.4 µM | [3] 7.66 µM | [5] 34.3 µM | [6] 15 µM
inactive: [2] | [4]

Nc1nc(N)nc(NC2CC2)n1
inactive: [1] | [2] | [3] | [4] | [5] | [6]

CN(C)NC(=O)CCC(=O)O
inactive: [1] | [2] | [3] | [4] | [5] | [6]

CCOC(=O)COc1cc(-c2nn(C)c(OC(F)F)c2Cl)c(F)cc1Cl
inactive: [1] | [2] | [3] | [4] | [5] | [6]

CCC(=NOC/C=C/Cl)C1=C(O)CC(C2CCOCC2)CC1=O (stereo not given)
inactive: [1] | [2] | [3] | [4] | [5] | [6]

CC(Oc1cccc(Cl)c1)C(=O)O (stereo not given)
inactive: [1] | [2] | [3] | [4] | [5] | [6]

C#CCC1=C(C)C(OC(=O)C2C(C=C(C)C)C2(C)C)CC1=O (stereo not given)
active: [1] 31.3 µM | [2] 36.6 µM | [3] 32.9 µM | [4] 26 µM | [5] 34 µM | [6] 26.9 µM

CC(=NC#N)N(C)Cc1ccc(Cl)nc1
inactive: [1] | [2] | [3] | [4] | [5] | [6]

C[N+]1(C)CCCCC1
inactive: [1] | [2] | [3] | [4] | [5] | [6]

CCCOc1nn(C(=O)NS(=O)(=O)c2ccccc2C(=O)OC)c(=O)n1C
inactive: [1] | [2] | [3] | [4] | [5] | [6]

COc1cc(OC)nc(Sc2cccc(Cl)c2C(=O)O)n1
inactive: [1] | [2] | [3] | [4] | [5] | [6]

COc1cccc(C(=O)NN(C(=O)c2cc(C)cc(C)c2)C(C)(C)C)c1C
inactive: [1] | [2] | [3] | [4] | [5] | [6]

CCC(=O)Nc1ccc(Cl)c(Cl)c1
inactive: [1] | [2] | [3] | [4] | [5] | [6]

O=c1ccc(=O)[nH][nH]1
inactive: [1] | [2] | [3] | [4] | [5] | [6]

CCNc1nc(Cl)nc(NC(C)(C)C#N)n1
inactive: [2] | [3] | [4] | [5] | [6]
active: [1] 4.59 µM

CCOP(=S)(Oc1cnc(C(C)(C)C)nc1)OC(C)C (stereo not given)
active: [1] 31.4 µM | [2] 33.3 µM | [3] 36.7 µM | [4] 30.3 µM | [5] 36.6 µM | [6] 34.3 µM

CC(COc1ccc(Oc2ccccc2)cc1)Oc1ccccn1 (stereo not given)
inactive: [1] | [2] | [4]
active: [3] 12 µM | [5] 26.7 µM | [6] 7.1 µM

N#CSCSC#N
active: [1] 11.1 µM | [2] 8.84 µM | [3] 3.25 µM | [4] 11.7 µM | [5] 1.99 µM | [6] 6.08 µM

CC(C)N(C(=O)SCC(Cl)=C(Cl)Cl)C(C)C
active: [1] 31.8 µM | [2] 36.7 µM | [3] 36.5 µM | [4] 31 µM | [5] 38 µM | [6] 31.5 µM

COP(=O)(OC)C(O)C(Cl)(Cl)Cl (stereo not given)
inactive: [2] | [3] | [4] | [6]
active: [1] 32.5 µM | [5] 8.98 µM

Cc1ccn2nc(S(=O)(=O)Nc3c(F)cccc3F)nc2n1
inactive: [1] | [2] | [3] | [4] | [5] | [6]

CCOP(=S)(OCC)OC(Cl)C(Cl)(Cl)Cl (stereo not given)
active: [1] 31.2 µM | [3] 29.9 µM | [4] 25.9 µM | [5] 33.5 µM | [6] 13 µM
inactive: [2]

CCc1cnc(C2=NC(C)(C(C)C)C(=O)N2)c(C(=O)O)c1 (stereo not given)
inactive: [1] | [2] | [3] | [4] | [5] | [6]

CSc1nnc(C(C)(C)C)c(=O)n1N
inactive: [1] | [2] | [3] | [4] | [5] | [6]

COP(=O)(OC)OC(Br)C(Cl)(Cl)Br (stereo not given)
active: [1] 22.7 µM | [2] 36.8 µM | [3] 14.7 µM | [4] 22.9 µM | [5] 7.28 µM | [6] 30.4 µM

CCCCOC(=O)[C@@H](C)Oc1ccc(Oc2ccc(C#N)cc2F)cc1
inactive: [1] | [2] | [3] | [4] | [5] | [6]

CCCCSP(=O)(SCCCC)SCCCC
active: [3] 34.8 µM | [4] 25.9 µM | [5] 36.2 µM | [6] 22.5 µM
inactive: [1] | [2]

Cc1nn(-c2cc(NS(C)(=O)=O)c(Cl)cc2Cl)c(=O)n1C(F)F
inactive: [1] | [2] | [3] | [4] | [5] | [6]

CN(C)[C@@H]1C(=O)C(C(N)=O)=C(O)[C@@]2(O)C(=O)C3=C(O)c4c(O)cccc4[C@@](C)(O)[C@H]3[C@H](O)[C@@H]12
inactive: [1] | [2] | [3] | [4] | [5] | [6]

CCOP(=S)(OCC)Oc1ccc2c(C)c(Cl)c(=O)oc2c1
inactive: [2] | [3] | [4] | [6]
active: [1] 5.21 µM | [5] 5.08 µM | [7] 0.352 µM | [8] 0.433 µM

CCCOCC(=Nc1ccc(Cl)cc1C(F)(F)F)n1ccnc1
inactive: [10]
active: [1] 11.6 µM | [2] 32.4 µM | [3] 31 µM | [4] 15.9 µM | [5] 24.5 µM | [6] 27.9 µM | [9] 0.999 µM | [7] 4.18 µM | [8] 1.58 µM

CCOP(=O)(NC(C)C)Oc1ccc(SC)c(C)c1 (stereo not given)
active: [7] 4.81 µM
not listed: [8] | [9] | [10]
inactive: all other assays above
